In PubChem BioAssay AID1159580 (chemical genetic matrix, 2015):
“And” between values parts separate entries of the source, which are not always exact repeats. Equal values may be shown once. About 2,000 (36%) of roughly 5,500 compounds were called active. Roughly 18% stayed inconclusive and do not appear here. No stated cut-off is given here; in the data, active means normalized growth mostly below about 0.91 (no sharp cut-off); inconclusive means no clear call, values can overlap the other calls; inactive means mostly above about 0.92. This is one part of the list.

Experiment: chemical genetic growth profiling, strain panel (AID 1159580);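 further: tested at 20 µM; growth read once vehicle control cultures reached saturation at 30 °C; 1 = growth at the plate median or of vehicle wells; lower values mean less growth of the strain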
Settings: S. cerevisiae deletion strains, growth OD

Measured: normalized growth

CC(N)C(=O)OC(C)(C)Cc1ccc(Cl)cc1 (stereo unspecified)
inactive: locus YAL013W, strain DEP1, active compounds read low 0.986 and 1.01 | locus YAL021C, strain ccr4, active compounds read low 1.03 | locus YAL026C, strain drs2, active compounds read low 1.03 | locus YAL030W, strain snc1, active compounds read low 1.01 | locus YAL040C, strain CLN3, active compounds read low 1 | locus YBL061C, strain skt5, active compounds read low 1.02 | locus YBR009C, strain hhf1, active compounds read low 1.06 | locus YBR021W, strain FUR4, active compounds read low 0.943 | locus YBR023C, strain chs3, active compounds read low 1.02 | locus YBR171W, strain sec66, active compounds read low 1.02 | locus YBR229C, strain ROT2, active compounds read low 0.957 | locus YBR231C, strain swc5, active compounds read low 1.01 | locus YBR279W, strain paf1, active compounds read low 1.01 | locus YCL011C, strain gbp2, active compounds read low 1.01 | locus YCL016C, strain dcc1, active compounds read low 1.01 | locus YCL029C, strain bik1, active compounds read low 0.987 | locus YCL061C, strain MRC1 (second series), active compounds read low 0.995 | locus YCL061C, strain MRC1, active compounds read low 1.02 | locus YCL069W, strain vba3, active compounds read low 1.01 | locus YCR088W, strain abp1, active compounds read low 1.01 | locus YDL005C, strain med2, active compounds read low 1.03 | locus YDL035C, strain GPR1, active compounds read low 0.98 | locus YDL040C, strain nat1, active compounds read low 1 | locus YDL074C, strain BRE1, active compounds read low 0.988 | locus YDL101C, strain DUN1, active compounds read low 0.983 | locus YDL134C, strain PPH21, active compounds read low 0.984 | locus YDL185W, strain tfp1, active compounds read low 0.996 | locus YDL192W, strain arf1, active compounds read low 0.983 | locus YDR001C, strain nth1, active compounds read low 1.02 | locus YDR069C, strain doa4, active compounds read low 1.03 | locus YDR101C, strain arx1, active compounds read low 0.983 | locus YDR137W, strain rgp1, active compounds read low 1.05 | locus YDR150W, strain NUM1, active compounds read low 0.96 | locus YDR159W, strain sac3, active compounds read low 1.01 | locus YDR162C, strain NBP2, active compounds read low 0.985 | locus YDR195W, strain ref2 0.97 | locus YDR297W, strain sur2, active compounds read low 1.01 | locus YDR318W, strain mcm21, active compounds read low 0.996 | locus YDR334W, strain swr1, active compounds read low 1.02 | locus YDR335W, strain msn5, active compounds read low 1.02 | locus YDR363W, strain ESC2, active compounds read low 0.999 | locus YDR388W, active compounds read low 0.989 | locus YDR392W, strain spt3, active compounds read low 1.03 | locus YDR502C, strain sam2, active compounds read low 0.991 | locus YEL003W, strain gim4, active compounds read low 1.01 | locus YEL037C, strain rad23, active compounds read low 1.01 | locus YEL061C, strain CIN8 (second series), active compounds read low 1.02 | locus YEL061C, strain CIN8, active compounds read low 0.977 | locus YER002W, strain NOP16, active compounds read low 1.02 | locus YER015W, strain faa2, active compounds read low 1.01 | locus YER016W, strain bim1, active compounds read low 1.01 | locus YER110C, active compounds read low 0.972 | locus YER111C, strain swi4, active compounds read low 1.03 | locus YER155C, strain BEM2 (second series), active compounds read low 0.996 | locus YER155C, strain BEM2, active compounds read low 1 | locus YER167W, strain BCK2, active compounds read low 1.01 | locus YFR010W, strain ubp6, active compounds read low 1.03 | locus YGL078C, strain dbp3, active compounds read low 0.983 | locus YGL086W, strain mad1, active compounds read low 0.975 | locus YGL167C, strain pmr1, active compounds read low 1.01 | locus YGL173C, strain kem1, active compounds read low 1.04 | locus YGL227W, strain vid30, active compounds read low 1.01 | locus YGL240W, strain doc1, active compounds read low 1.02 | locus YGL248W, strain PDE1, active compounds read low 0.984 | locus YGL253W, strain hxk2, active compounds read low 1.01 | locus YGR078C, strain PAC10, active compounds read low 0.982 | locus YGR135W, strain pre9, active compounds read low 0.994 | locus YGR229C, strain SMI1, active compounds read low 0.996 | locus YGR252W, strain gcn5, active compounds read low 0.882 | locus YHR013C, strain ard1, active compounds read low 1.04 | locus YHR027C, strain rpn1, active compounds read low 1.01 | locus YHR030C, strain SLT2, active compounds read low 0.982 and 1.03 | locus YHR079C, strain IRE1 (second series), active compounds read low 0.994 | locus YHR079C, strain IRE1, active compounds read low 1.03 | locus YHR094C, strain hxt1, active compounds read low 0.995 | locus YHR129C, strain ARP1, active compounds read low 0.997 | locus YHR142W, strain chs7, active compounds read low 1.04 | locus YHR200W, strain rpn10, active compounds read low 0.987 | locus YIL066C, strain RNR3, active compounds read low 0.965 | locus YIL073C, strain SPO22, active compounds read low 1.02 | locus YIL125W, strain kgd1, active compounds read low 0.984 | locus YIR030C, strain dcg1, active compounds read low 0.977 | locus YJL092W, strain hpr5, active compounds read low 1.02 | locus YJL095W, strain BCK1 (second series), active compounds read low 1 | locus YJL095W, strain BCK1, active compounds read low 1.02 and 1.01 | locus YJL115W, strain asf1, active compounds read low 1.02 | locus YJL129C, strain trk1, active compounds read low 1.03 | locus YJL134W, strain LCB3, active compounds read low 0.983 | locus YJL154C, strain vps35, active compounds read low 1.01 | locus YJL164C, strain tpk1, active compounds read low 1.03 | locus YJL166W, strain qcr8, active compounds read low 1.04 | locus YJL168C, strain set2, active compounds read low 0.989 | locus YJL187C, strain SWE1 (second series), active compounds read low 0.978 | locus YJL187C, strain SWE1, active compounds read low 1.01 | locus YJR043C, strain POL32, active compounds read low 1.02 | locus YJR066W, strain TOR1, active compounds read low 0.971
